activity, negative = cell killing data for eight molecules are collected here from PubChem BioAssay (NCATS).

Each structure is given as a SMILES string. Where “and” joins values, the source holds several entries; their conditions need not be identical. Identical values can stand only once. Inconclusive results are not listed. A number with no mark means an inactive call. Calls come from the whole dose curve; as a rule, active = well fitted inhibition curve with a large enough effect; inconclusive = small, poorly fitted or top-dose-only effect; inactive = flat fitted curve, though single readings scatter.
% is set by controls: 0 for no effect and ±100 for the full control effect.

The nature of one assay: Drug repurposing screens with cells derived from glioblastoma tumor samples (AID 1345199). Note: nearly all actives have a fitted effect of over 40% in size. The note with it: GBM patient neurospheres viability, ATP luminescence, 48 h; at 45.9 µM (top of the series); tumour line D. In short, it runs like this: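 Primary testing used CD133+ neurospheres from four GBM patients, seven concentrations, 48 h exposure and ATP-based viability; confirmation added three slower-growing patient lines.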
As for `CN1Cc2c(N)cccc2C(c2ccccc2)C1` (centres undefined), the activity, negative = cell killing is -22.4%.

Consider `C[C@]12C=CC(=O)C=C1CC[C@@H]1[C@@H]2[C@@H](O)C[C@@]2(C)[C@H]1CC[C@]2(O)C(=O)COC(=O)CCC(=O)O`, for which the activity, negative = cell killing is -5.28%.

`OC[C@H]1O[C@@H](OCCc2ccc(O)cc2)[C@H](O)[C@@H](O)[C@@H]1O`: the activity, negative = cell killing is 11.3%.

For the molecule `C[C@@H]1C[C@H]2[C@@H]3CCC4=CC(=O)C=C[C@]4(C)[C@@]3(F)[C@@H](O)C[C@]2(C)[C@@]1(O)C(=O)COP(=O)(O)O`, the activity, negative = cell killing was 1.29%.

As to `CCC(=O)NS(=O)(=O)c1ccc(-c2c(-c3ccccc3)noc2C)cc1`, the activity, negative = cell killing was 8.31%.

Regarding `CC[C@H]1OC(=O)C[C@@H](O)[C@H](C)[C@@H](O[C@@H]2O[C@H](C)[C@@H](O)[C@H](N(C)C)[C@H]2O)[C@@H](CCN2C[C@H](C)C[C@H](C)C2)C[C@@H](C)C(=O)/C=C/C(C)=C/[C@@H]1CO[C@@H]1O[C@H](C)[C@@H](O)[C@@H](OC)[C@H]1OC`, the activity, negative = cell killing was -15.7%.

Regarding `CC(=O)OC(C)OC(=O)C(C)c1ccc(-c2ccccc2)c(F)c1` (centres undefined), the activity, negative = cell killing is 13.1% and -23.3%.

Turning to `CCC(=O)O[C@]1(C(=O)CCl)[C@@H](C)C[C@H]2[C@@H]3C[C@H](F)C4=CC(=O)C=C[C@]4(C)[C@@]3(F)[C@@H](O)C[C@@]21C`, the activity, negative = cell killing is -33.8%.

The same assay, now with this note: GBM patient neurospheres viability, ATP luminescence, 48 h; at 46 µM (top of the series); tumour line A.
In the case of `CN1Cc2c(N)cccc2C(c2ccccc2)C1` (centres undefined), the activity, negative = cell killing was -25.6%.

Regarding `C[C@]12C=CC(=O)C=C1CC[C@@H]1[C@@H]2[C@@H](O)C[C@@]2(C)[C@H]1CC[C@]2(O)C(=O)COC(=O)CCC(=O)O`, the activity, negative = cell killing was -20.8%.

Consider `OC[C@H]1O[C@@H](OCCc2ccc(O)cc2)[C@H](O)[C@@H](O)[C@@H]1O`, for which the activity, negative = cell killing was -5.89%.

For the molecule `C[C@@H]1C[C@H]2[C@@H]3CCC4=CC(=O)C=C[C@]4(C)[C@@]3(F)[C@@H](O)C[C@]2(C)[C@@]1(O)C(=O)COP(=O)(O)O`, the activity, negative = cell killing was -0.902%.

For the molecule `CCC(=O)NS(=O)(=O)c1ccc(-c2c(-c3ccccc3)noc2C)cc1`, the activity, negative = cell killing was -24%.

Consider `CC(=O)OC(C)OC(=O)C(C)c1ccc(-c2ccccc2)c(F)c1` (centres undefined), for which the activity, negative = cell killing is -17.1%.
